# Assay results as given in the supplement of paper PMC8728848.
# The sample as a whole holds a higher share of the strongest signals than the screen did.
# B1: DBA (Dolichos biflorus) (protein)
# chain: ANIQSFSFKNFNSPSFILQGDATVSSGKLQLTKVKENGFPLRFPSGRAFYSSPIQIYDKFTGAVASWATSFTVKISAPSKASFADGIAFALVPVGSEPRRNGGYLGVFDSDVYNNSAQTVAVEFDTLSNSGWDPSMKHIGIDVNSIKSIATVSWDLANGENAEILITYNAATSLLVVSLVHPSRRTSYILSERVDITNELPEYVGVGFSATTGLSEGYIETHDVLSWSFASRLPDDSTAEPLDLARYLVRNVL
# Key:
# Experiment in all cases: glycan array binding signal (z-score within array); higher = stronger binding
# Conditions in all cases: glycan notation: IUPAC condensed, linker removed
# [1] = biological target: Fuc(a1-2)Gal(b1-3)GalNAc(a1-3)[Fuc(a1-2)]Gal(b1-4)Glc
# Outline: (§1)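 The binding signal is a Z-score computed within each array and averaged over linkers. Arrays of the same protein sequence at different concentrations or buffers were also averaged together. Data originate from 3228 arrays in the Consortium for Functional Glycomics database, kept only where the protein sequence was available.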
# [2] = biological target: Fuc(a1-2)Gal(b1-3)GlcNAc(b1-3)[Gal(b1-4)GlcNAc(b1-6)]Gal(b1-4)Glc
# Outline: as §1
# [3] = biological target: Fuc(a1-2)Gal(b1-3)GlcNAc(b1-3)[Neu5Ac(a2-6)Gal(b1-4)GlcNAc(b1-6)]Gal(b1-4)Glc
# Outline: as §1
# [4] = biological target: Fuc(a1-2)Gal(b1-3)[Fuc(a1-4)]GlcNAc
# Outline: as §1
# Fuc(a1-2)Gal(b1-4)Glc6S = biological target: Fuc(a1-2)Gal(b1-4)Glc6S
# Outline: as §1
# [5] = biological target: Fuc(a1-2)Gal(b1-4)[Fuc(a1-3)]GlcNAc(b1-3)GalNAc
# Outline: as §1
# [6] = biological target: Fuc(a1-2)Gal3S(b1-4)GlcNAc
# Outline: as §1
# Fuc(a1-2)Gal6S(b1-4)Glc = biological target: Fuc(a1-2)Gal6S(b1-4)Glc
# Outline: as §1
# [7] = biological target: Fuc(a1-2)[GalNAc(a1-3)]Gal
# Outline: as §1
# [8] = biological target: Fuc(a1-2)[GalNAc(a1-3)]Gal(b1-3)GlcNAc(b1-6)GalNAc
# Outline: as §1
# [9] = biological target: Fuc(a1-2)[GalNAc(a1-3)]Gal(b1-4)Glc
# Outline: as §1
# [10] = biological target: Fuc(a1-2)[GalNAc(a1-3)]Gal(b1-4)GlcNAc
# Outline: as §1
# [11] = biological target: Fuc(a1-2)[GalNAc(a1-3)]Gal(b1-4)[Fuc(a1-3)]GlcNAc(b1-3)GalNAc
# Outline: as §1
# [12] = biological target: Fuc(a1-3)[Gal(b1-4)]GlcNAc(b1-2)Man
# Outline: as §1
# [13] = biological target: Fuc(a1-3)[Gal(b1-4)]GlcNAc(b1-4)Gal(b1-4)[Fuc(a1-3)]GlcNAc
# Outline: as §1
# [14] = biological target: Fuc(a1-3)[Gal3S(b1-4)]GlcNAc6S
# Outline: as §1
# Fuc(a1-4)GlcNAc = biological target: Fuc(a1-4)GlcNAc
# Outline: as §1
# Gal(a1-3)Gal(b1-3)GlcNAc = biological target: Gal(a1-3)Gal(b1-3)GlcNAc
# Outline: as §1
# Gal(a1-3)Gal(b1-4)Glc = biological target: Gal(a1-3)Gal(b1-4)Glc
# Outline: as §1
# [15] = biological target: Gal(a1-4)Gal(b1-3)GlcNAc(b1-2)Man(a1-3)[Gal(a1-4)Gal(b1-3)GlcNAc(b1-2)Man(a1-6)]Man(b1-4)GlcNAc(b1-4)GlcNAc
# Outline: as §1
# Gal(a1-4)GlcNAc = biological target: Gal(a1-4)GlcNAc
# Outline: as §1
# Gal(b1-2)Gal = biological target: Gal(b1-2)Gal
# Outline: as §1
# [16] = biological target: Gal(b1-3)GlcNAc(b1-3)Gal(b1-4)GlcNAc(b1-3)Gal(b1-4)GlcNAc(b1-2)[Gal(b1-3)GlcNAc(b1-3)Gal(b1-4)GlcNAc(b1-3)Gal(b1-4)GlcNAc(b1-6)]Man(a1-6)[Gal(b1-3)GlcNAc(b1-3)Gal(b1-4)GlcNAc(b1-3)Gal(b1-4)GlcNAc(b1-2)Man(a1-3)]Man(b1-4)GlcNAc(b1-4)[Fuc(a1-6)]GlcNAc
# Outline: as §1
# [17] = biological target: Gal(b1-3)GlcNAc(b1-3)Gal(b1-4)[Fuc(a1-3)]GlcNAc(b1-6)[Gal(b1-3)GlcNAc(b1-3)]Gal(b1-4)Glc
# Outline: as §1
# [18] = biological target: Gal(b1-3)GlcNAc(b1-3)GalNAc
# Outline: as §1
# [19] = biological target: Gal(b1-4)GlcNAc(b1-3)Gal(b1-3)GlcNAc
# Outline: as §1
# [20] = biological target: Gal(b1-4)GlcNAc(b1-3)GalNAc
# Outline: as §1
# [21] = biological target: Gal(b1-4)GlcNAc(b1-6)[Gal(b1-3)]GalNAc
# Outline: as §1
# GalNAc(a1-3)GalNAc = biological target: GalNAc(a1-3)GalNAc
# Outline: as §1
# [22] = biological target: GalNAc(a1-3)GalNAc(a1-3)Gal(a1-4)Gal(b1-4)GlcNAc
# Outline: as §1
# [23] = biological target: GalNAc(a1-3)GalNAc(b1-3)Gal(a1-4)Gal(b1-4)Glc
# Outline: as §1
# GalNAc(b1-4)GlcNAc6S = biological target: GalNAc(b1-4)GlcNAc6S
# Outline: as §1
# [24] = biological target: GlcNAc(a1-4)Gal(b1-4)GalNAc
# Outline: as §1
# [25] = biological target: GlcNAc(a1-4)Gal(b1-4)GlcNAc(b1-3)Gal(b1-4)[Fuc(a1-3)]GlcNAc(b1-3)Gal(b1-4)[Fuc(a1-3)]GlcNAc
# Outline: as §1
# [26] = biological target: GlcNAc(b1-2)[GlcNAc(b1-4)]Man(a1-3)[GlcNAc(b1-4)][GlcNAc(b1-2)Man(a1-6)]Man(b1-4)GlcNAc(b1-4)GlcNAc
# Outline: as §1
# [27] = biological target: GlcNAc(b1-3)Gal(b1-4)GlcNAc(b1-3)Gal(b1-4)GlcNAc(b1-3)Gal(b1-4)GlcNAc(b1-3)Gal(b1-4)GlcNAc(b1-2)[GlcNAc(b1-3)Gal(b1-4)GlcNAc(b1-3)Gal(b1-4)GlcNAc(b1-3)Gal(b1-4)GlcNAc(b1-3)Gal(b1-4)GlcNAc(b1-6)]Man(a1-6)[GlcNAc(b1-3)Gal(b1-4)GlcNAc(b1-3)Gal(b1-4)GlcNAc(b1-3)Gal(b1-4)GlcNAc(b1-3)Gal(b1-4)GlcNAc(b1-2)Man(a1-3)]Man(b1-4)GlcNAc(b1-4)[Fuc(a1-6)]GlcNAc
# Outline: as §1
# [28] = biological target: GlcNAc(b1-3)Gal(b1-4)GlcNAc(b1-3)GalNAc
# Outline: as §1
# GlcNAc(b1-3)GalNAc = biological target: GlcNAc(b1-3)GalNAc
# Outline: as §1
# [29] = biological target: GlcNAc(b1-4)Gal(b1-4)GlcNAc
# Outline: as §1
# Kdn(a2-3)Gal(b1-3)GlcNAc = biological target: Kdn(a2-3)Gal(b1-3)GlcNAc
# Outline: as §1
# [30] = biological target: Man(a1-2)Man(a1-2)Man(a1-6)[Man(a1-3)]Man
# Outline: as §1
# MurNAc(b1-4)GlcNAc = biological target: MurNAc(b1-4)GlcNAc
# Outline: as §1
# Neu5Ac(a2-3)GalNAc = biological target: Neu5Ac(a2-3)GalNAc
# Outline: as §1
# [31] = biological target: Neu5Ac(a2-3)[GalNAc(b1-4)]Gal(b1-4)Glc
# Outline: as §1
# [32] = biological target: Neu5Ac(a2-3)[GalNAc(b1-4)]Gal(b1-4)GlcNAc
# Outline: as §1
# [33] = biological target: Neu5Ac(a2-6)Gal(b1-4)GlcNAc
# Outline: as §1
# [34] = biological target: Neu5Ac(a2-6)Gal(b1-4)GlcNAc(b1-2)Man
# Outline: as §1
# [35] = biological target: Neu5Ac(a2-6)Gal(b1-4)GlcNAc(b1-2)Man(a1-3)Man(b1-4)GlcNAc(b1-4)GlcNAc
# Outline: as §1
# [36] = biological target: Neu5Ac(a2-6)Gal(b1-4)GlcNAc(b1-2)Man(a1-6)[Gal(b1-4)GlcNAc(b1-2)Man(a1-3)]Man(b1-4)GlcNAc(b1-4)GlcNAc
# Outline: as §1
# [37] = biological target: Neu5Ac(a2-6)Gal(b1-4)GlcNAc6S
# Outline: as §1
# [38] = biological target: Neu5Ac(a2-8)Neu5Ac(a2-3)[Gal(b1-3)GalNAc(b1-4)]Gal(b1-4)Glc
# Outline: as §1
# [39] = biological target: Neu5Ac(a2-8)Neu5Ac(a2-8)Neu5Ac(a2-8)Neu5Ac(a2-3)[GalNAc(b1-4)]Gal(b1-4)Glc
# Outline: as §1
binder,measurement,setting,value
B1,glycan array binding signal (z-score),[1],-0.133
same,glycan array binding signal (z-score),[2],-0.099
same,glycan array binding signal (z-score),[3],-0.152
same,glycan array binding signal (z-score),[4],-0.142
same,glycan array binding signal (z-score),Fuc(a1-2)Gal(b1-4)Glc6S,-0.09
same,glycan array binding signal (z-score),[5],0.449
same,glycan array binding signal (z-score),[6],-0.041
same,glycan array binding signal (z-score),Fuc(a1-2)Gal6S(b1-4)Glc,0.346
same,glycan array binding signal (z-score),[7],0.024
same,glycan array binding signal (z-score),[8],-0.113
same,glycan array binding signal (z-score),[9],0.577
same,glycan array binding signal (z-score),[10],0.575
same,glycan array binding signal (z-score),[11],0.333
same,glycan array binding signal (z-score),[12],-0.116
same,glycan array binding signal (z-score),[13],-0.19
same,glycan array binding signal (z-score),[14],-0.015
same,glycan array binding signal (z-score),Fuc(a1-4)GlcNAc,-0.115
same,glycan array binding signal (z-score),Gal(a1-3)Gal(b1-3)GlcNAc,-0.124
same,glycan array binding signal (z-score),Gal(a1-3)Gal(b1-4)Glc,-0.119
same,glycan array binding signal (z-score),[15],-0.059
same,glycan array binding signal (z-score),Gal(a1-4)GlcNAc,-0.126
same,glycan array binding signal (z-score),Gal(b1-2)Gal,-0.113
same,glycan array binding signal (z-score),[16],0.071
same,glycan array binding signal (z-score),[17],-0.1
same,glycan array binding signal (z-score),[18],-0.126
same,glycan array binding signal (z-score),[19],-0.125
same,glycan array binding signal (z-score),[20],-0.144
same,glycan array binding signal (z-score),[21],-0.121
same,glycan array binding signal (z-score),GalNAc(a1-3)GalNAc,12.1
same,glycan array binding signal (z-score),[22],12.5
same,glycan array binding signal (z-score),[23],13.4
same,glycan array binding signal (z-score),GalNAc(b1-4)GlcNAc6S,1.8
same,glycan array binding signal (z-score),[24],-0.085
same,glycan array binding signal (z-score),[25],-0.007
same,glycan array binding signal (z-score),[26],-0.133
same,glycan array binding signal (z-score),[27],-0.1
same,glycan array binding signal (z-score),[28],-0.139
same,glycan array binding signal (z-score),GlcNAc(b1-3)GalNAc,-0.101
same,glycan array binding signal (z-score),[29],-0.16
same,glycan array binding signal (z-score),Kdn(a2-3)Gal(b1-3)GlcNAc,-0.169
same,glycan array binding signal (z-score),[30],-0.081
same,glycan array binding signal (z-score),MurNAc(b1-4)GlcNAc,-0.119
same,glycan array binding signal (z-score),Neu5Ac(a2-3)GalNAc,-0.165
same,glycan array binding signal (z-score),[31],4.19
same,glycan array binding signal (z-score),[32],3.09
same,glycan array binding signal (z-score),[33],-0.103
same,glycan array binding signal (z-score),[34],-0.127
same,glycan array binding signal (z-score),[35],-0.098
same,glycan array binding signal (z-score),[36],-0.144
same,glycan array binding signal (z-score),[37],-0.118
same,glycan array binding signal (z-score),[38],-0.124
same,glycan array binding signal (z-score),[39],-0.104
